Data on 86 sequences can be found in the supplement of paper PMC3334620.

In all, about 33,000 sequences were measured (“E-score (-0.5 to 0.5)”: median about -0.013, highest 2% from about 0.3 on). This excerpt belongs to a sample that is enriched for the highest values.

This assay deals with T1, Msn1 (UniProt P22148).
T1 sequence: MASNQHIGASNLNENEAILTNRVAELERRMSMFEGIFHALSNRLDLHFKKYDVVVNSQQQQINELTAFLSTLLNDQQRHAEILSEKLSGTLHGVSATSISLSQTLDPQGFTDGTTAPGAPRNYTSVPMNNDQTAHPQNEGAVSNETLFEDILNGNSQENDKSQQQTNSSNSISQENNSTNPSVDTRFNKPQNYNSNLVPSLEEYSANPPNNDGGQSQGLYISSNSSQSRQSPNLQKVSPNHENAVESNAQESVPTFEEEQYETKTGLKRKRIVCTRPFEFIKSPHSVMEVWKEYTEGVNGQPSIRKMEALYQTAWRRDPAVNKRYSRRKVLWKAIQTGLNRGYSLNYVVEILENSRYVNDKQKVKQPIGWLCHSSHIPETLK
Description: PBM E-score (8-mer binding enrichment) (E-score (-0.5 to 0.5)); higher = stronger / more preferred TF binding. The conditions noted are these: protein concentration: 200 nM; construct: GST-full length. How it is done:
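Universal 'all 10-mer' protein binding microarrays (Agilent AMADID 015681) probed with GST-tagged S. cerevisiae TFs (full-length or DBD) made by in vitro transcription/translation (PURExpress), about 100-200 nM. Bound TF was detected with fluorescent anti-GST. Each ungapped 8-mer (which stands for itself and its reverse complement) is scored by the PBM enrichment score (E-score), a modified Wilcoxon-Mann-Whitney statistic from -0.5 to +0.5, computed with the Universal PBM Analysis Suite. Scale: above 0.35 generally sequence-specific binding.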
Regarding GGTGTCCA, the “PBM E-score” value came to 0.352. Regarding ACATACCG, the “PBM E-score” value was 0.114.

In the case of CAGACATG, the “PBM E-score” value amounted to 0.26. Next, CACGCTTA: 0.0573; CCAGGACC: -0.105; GAATGTAA: -0.0699. Next, AGGACTTC: 0.243.

Turning to GCATGTCA, the “PBM E-score” value is 0.261. Next, CATTGTGC: 0.0753. For CAGACAAA the value was 0.451; for AGTTGTCG, 0.168. For the sequence AAAAATAT, the “PBM E-score” value is 0.208.

In the case of CAAAATGG, the “PBM E-score” value turned out to be 0.133. Next, ATTGGTAA: 0.00511. Next, GGACATAA: 0.477. For TGTACCAA the value was 0.328; for ATCATGTC, 0.278.

For AATGACAC, the “PBM E-score” value was 0.213. Next, ATGGGATG: -0.177; CGACATTA: 0.386. For the sequence GAAATCTA, the “PBM E-score” value came out at -0.139. For TAGGAATA the value was 0.0598.

For AACAAGCC, the “PBM E-score” value was 0.0265. Next, AGGACACT: 0.358; ATAGGCCA: -0.0607; ACTGTCCC: 0.127. Next, GGAGGACC: -0.25; TCTAAAGA: 0.205.

As to TGCAGACA, the “PBM E-score” value was determined as 0.33. For AGAGACAG the value was 0.0165; for GGTGTCAC, -0.0252. Next, CCGCTCGA: -0.143. For CATCAGTA the value was 0.0122.

As for ATGTCTGG, the “PBM E-score” value came to 0.323.

For the sequence AGCACATG, the “PBM E-score” value is -0.0192. Next, AACATATC: 0.0631; ATGGGACG: -0.188. Consider AGACACAT, for which the “PBM E-score” value came to 0.197. For AAACATAT, the “PBM E-score” value is 0.258. For GCCCGGAA the value was 0.0421; for TATAGATA, 0.0139; for CAATGTCG, 0.323. Next, CGTCCACA: 0.188. Next, CTACATTA: 0.00564; GCATATTA: 0.0109; ATCCCGGG: 0.0417.

For the sequence AGTATTGG, the “PBM E-score” value is -0.0788. For AACGACAT the value was 0.417; for TGTCCGAA, 0.452. For ACTTGTCG the value was 0.297; for ATCCTTAA, -0.126. Next, GCTTGTCA: 0.209. As to GCTTCTAC, the “PBM E-score” value was -0.0502. Next, TTGCCAAA: -0.0227; AAGCCTCT: -0.17; CTCGGACC: 0.165. For CACACTAC the value was -0.188; for CTTGTCTA, 0.324; for AAAAATAG, 0.189. On to ATACACTG, for which the “PBM E-score” value is 0.0602. Next, GCTTTCGA: -0.175. Next, AAATTAAA: 0.355. For ATAGACAA the value was 0.41. Turning to ATATTGTG, the “PBM E-score” value was determined as -0.00984. CAGAGGAC: the “PBM E-score” value is 0.0901. As to ATTTGAGC, the “PBM E-score” value worked out at -0.0055.

In the case of GCGTGTCC, the “PBM E-score” value was determined as 0.431. For ATATCCTG the value was 0.0176; for ATTGTCAA, 0.12; for ACATTGGC, -0.0178. For ATTAGACA, the “PBM E-score” value stood at 0.295. As to AGAAATCC, the “PBM E-score” value was -0.0711. Regarding CCTCAAGC, the “PBM E-score” value is -0.277. Next, AGACAGAA: 0.00949; ATGACACA: 0.287. AACATATA: the “PBM E-score” value was 0.0881. Next, GTTGGATA: 0.0207; AGGGTAAC: -0.177; GCGGTACA: 0.0441. For the sequence ACATTAGC, the “PBM E-score” value was 0.147. For AACGTTAA the value was 0.137. Next, AATTTGTG: 0.186. Next, ACTAGGAC: 0.426. Consider CTTATGTC, for which the “PBM E-score” value is 0.374.

In the case of AAGCGAGC, the “PBM E-score” value turned out to be -0.0286. Next, AATCCTTA: -0.134.
